# A number with no mark means an inactive call. How the calls were made is not given here.
# Test system: Imidazoline I2
# Assay: selectivity profile over receptors, transporters, CYPs – biochemical, Ricerca HitProfilingScreen, CYP450, set 2, selectivity assay for GPR7 antagonist project, profiling panel (AID 540345)
# Conditions: Ricerca radioligand binding/CYP panel, central, at 10 µM, stronger effect = higher value
smiles,measurement,value
COc1ccc(Oc2c(Cl)cnn(C3c4ccccc4-c4ccccc43)c2=O)cc1,inhibition,12%
